# Screening results: PubChem, National Center for Advancing Translational Sciences (NCATS)
# An excerpt weighted towards active compounds, which were near 11% of everything screened.
# HCV inhibitor: blocks hepatitis C virus. hit rate 3.4% among 340,000. Potency, µM (series often up to 41.8 µM), inactives show at the highest dose activity change, negative = inhibition, hits mostly inhibitors. Huh7.5.1 HCVcc-Cre infection, luciferase reporter, 44 h. AID 651820; note: % is set by controls: 0 for no effect and ±100 for the full control effect
#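 Cells (1,000/well) were plated 4 h before compound, then infected with HCVcc-Cre virus (~0.5 moi). After 44 h further culture, infection was read as luciferase luminescence following a 15 min substrate incubation at room temperature.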
# Pf growth 96h: P. falciparum growth inhibition at 96 hour, primary screen for plastid delayed-death inhibitors. AID 504834. Potency, µM (doses to about 28.7 µM), without a hit: at the highest dose activity change, negative = inhibition, actives largely listed as inhibitors. hit rate 6.9% among 320,000. P. falciparum luciferase reporter growth, 96 h; note: % is set by controls: 0 for no effect and ±100 for the full control effect
#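 Delayed-death screen, second-generation endpoint: infected erythrocytes, 2% hematocrit, 0.05% parasitemia final; 96 hours at 37 C, 5% CO2; luciferase detection reagent; luminescence decrease equals reduced growth.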
# Pf growth 48h: P. falciparum growth inhibition at 48 hours (one generation). hit rate 5.9% among 310,000. P. falciparum luciferase growth in erythrocytes, 48 h. Potency, µM (series often up to 28.7 µM), inactives show top-dose activity change, negative = inhibition, actives largely listed as inhibitors; note: % is set by controls: 0 for no effect and ±100 for the full control effect
#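 Luminescence readout; reporter = integrated firefly luciferase in P. falciparum. RBC culture at 2% hematocrit, 0.1% parasitemia final, 37 C/5% CO2; decreased signal taken as growth inhibition.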
# NS1 function inh: influenza NS1 inhibition. Potency, µM (series often up to 46.1 µM), inactives show at the highest dose activity, positive = more growth. hit rate 0.4% among 270,000; calls by dose curve; note: actives are rising curves; nearly all actives have a fitted effect of over 50% in size
#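 In this qHTS, NS1 from influenza A is expressed in budding yeast, where it slows growth. Cells are switched from glucose to 2% galactose medium (pH 6.0, -URA), treated with compound, and growth recovery is read at OD600.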
# Vaccinia Venus: inhibitors of vaccinia virus (Venus reporter); Potency, µM (top dose mostly 36.5 µM), for inactives: at the top dose activity change, negative = inhibition, actives largely listed as inhibitors; Vaccinia virus Venus reporter expression, fluorescence; hit rate 0.46% among 330,000; calls by dose curve; tested in A549 cells; note: % is set by controls: 0 for no effect and ±100 for the full control effect; nearly all actives have a fitted effect of over 30% in size
# Vaccinia mCherry: vaccinia inhibition (mCherry reporter); Potency, µM (doses to about 36.5 µM), inactives show top-dose activity change, negative = inhibition, usual class: inhibitors; Vaccinia virus mCherry reporter infection, fluorescence; hit rate 0.63% among 310,000; calls by dose curve; tested in A549 cells; note: % is set by controls: 0 for no effect and ±100 for the full control effect; nearly all actives have a fitted effect of over 35% in size
# * marks the source's active call; other numbers are inactive results; i = inactive; ? = inconclusive; . = no result given; [ ] = another dose, or the depositor's remark. Unless noted, calls come from the whole dose curve; as a rule, active = well fitted inhibition curve with a large enough effect; inconclusive = small, poorly fitted or top-dose-only effect, or another doubt; inactive = no such curve, though single readings can be large or run the other way. Potency is the fitted concentration of half-maximal effect.
SMILES,HCV inhibitor,Pf growth 96h,Pf growth 48h,NS1 function inh,Vaccinia Venus,Vaccinia mCherry
Cc1cc(C)n(-c2c(C)[nH]c3ccccc23)n1,-20.8%,9.28µM*,?,.,-3.8%,-13.0%
O=[N+]([O-])c1cccnc1SCc1c(F)cccc1Cl,15.3%,?,13.1µM*,3.6%,-13.0%,-24.8%
O=c1c2c(nc3nc(SCc4ccccc4)[nH]n13)CCC2,1.7%,?,-27.2%,-9.4%,.,.
O=C(CC1CC2CCC1C2)N1CCN(S(=O)(=O)c2ccccc2[N+](=O)[O-])CC1 (configuration not stated),11.8%,10.4µM*,?,.,.,.
COc1ccc2cc3cc(C(=O)Nc4cc(OC)c(OC)c(OC)c4)oc3nc2c1,?,?,.,7.2%,.,.
CCn1c(C)c(C(C)=O)c(N2CCN(C(c3ccccc3)c3ccccc3)CC2)nc1=S,6.31µM*,0.0%,?,3.1%,0.4%,i
CCCNC(=O)N1[C@H]2CC[C@@H]1C(C(=O)OC)=C(c1ccc(-c3ccccc3)c(F)c1)C2,7.94µM*,?,9.28µM*,.,?,?
CC(=O)[C@H]1CCC2C3CC[C@H]4C[C@@H](O)CC[C@]4(C)C3CC[C@@]21C (some centres not stated),-5.0%,.,.,.,-10.1%,i
COc1ccc(S(=O)(=O)N2CCCCC2)cc1NC(=O)c1ccc(CS(C)(=O)=O)cc1,-3.1%,-43.9%,?,.,.,.
Cc1ccc(Oc2ccc(NC(=O)Cn3ccsc3=N)cc2)cc1,?,.,10.4µM*,-2.2%,-23.5%,?
CCNC(=S)N1CCN(c2ccccn2)CC1,2.9%,?,2.4%,-6.0%,-14.1%,-6.0%
N#CC(C#N)=C/C=C(\Nc1ccc(Cl)cc1)c1ccc(Cl)cc1,-13.1%,?,?,6.1%,.,.
CCc1cc(C(=O)NNC(=O)CCN2CCN(c3ccccc3)CC2)sc1C,-9.3%,28.7%,5.1%,4.5%,.,.
CC(Nc1ncnc2nc[nH]c12)c1ccccc1 (configuration not stated),-25.4%,13.1µM*,?,-32.0%,-19.3%,-14.9%
N#C/C(=C\c1cn(CCOc2ccccc2)c2ccccc12)C(=O)NCC1CCCO1 (configuration not stated),?,?,9.28µM*,19.6%,-21.5%,?
COCCNC(=O)COC(=O)C1=Cc2ccccc2OC1,12.6µM*,?,6.0%,3.7%,-14.3%,i
Cc1ccc2oc(=O)c3cc(C(=O)NCc4ccc(Cl)cc4)sc3c2c1,.,.,.,.,?,-23.5%
COc1ccc(C2c3[nH]c4ccccc4c3C[C@H]3C(=O)N(c4ccccc4C(=O)N4CCC[C@@H]4C(=O)O)C(=O)N23)cc1 (some centres not stated),11.5%,?,11.7µM*,.,13.3%,2.1%
CN(C)S(=O)(=O)c1cccc(NC(=S)N/N=C/c2ccco2)c1,-3.1%,?,3.7µM*,11.7%,.,.
Cc1ccc(OCc2cc(C(=O)N(C)Cc3cnn(C)c3)no2)cc1C,.,.,.,.,-11.4%,-11.8%
N#CCCN(C(=O)COC(=O)c1nc(Cl)ccc1Cl)c1ccccc1,10.0%,39.0%,18.5%,.,-9.6%,i
COc1ccc(N2CCN(C(=O)CCC(=O)N3CCOc4ccc(C)cc43)CC2)cc1,-24.2%,61.2%,?,-35.2%,-22.8%,-25.9%
CCN(CC)CCNC(=O)c1cc2cc3ccc(OC)cc3nc2o1,-16.7%,1.0%,-0.6%[0.00184 µM],1.8%,.,.
CC1CCCCN1C(=O)c1ccccc1NC(=O)c1ccco1 (configuration not stated),-12.6%,10.4µM*,3.7%,-3.2%,2.8%,-6.4%
Oc1[nH]c2ccccc2c1C1=NCCCC1,35.5µM*,?,3.3%,-50.2%,-25.2%,.
CCOc1ccc2ccccc2c1/C=N/n1cncn1,11.2µM*,0.0%,-13.4%,-42.5%,.,.
Cc1cc(NC(=O)COc2cccnc2[N+](=O)[O-])no1,-4.3%,36.6%,4.5%,5.4%,-6.2%,i
Cc1cc(/C=C(\C#N)C(=O)NCC2CCCO2)c(C)n1-c1ccc(Cl)cc1 (configuration not stated),?,10.4µM*,10.4µM*,-1.5%,.,.
Cc1cc(Cl)ccc1NC(=S)NCCCO,2.4%,227.0%,0.3%,14.0%,-9.8%,i
